Laboratory results from PubChem BioAssay AID493169 (National Center for Advancing Translational Sciences (NCATS), 2011).
Records with an inconclusive call do not appear. Entries that show only a call come without a potency. Active and inactive are the calls of the source. Calls come from the whole dose curve; as a rule, active = well fitted inhibition curve with a large enough effect; inconclusive = small, poorly fitted or top-dose-only effect; inactive = flat fitted curve, though single readings scatter.

experiment: CHOP2 Reporter Counterscreen Assay for Inhibitors of Ubiquitin-specific Protease USP2a; details: purified enterokinase, fluorogenic substrate, 485/531 nm; series mostly up to 38.3 µM;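 note: activated enterokinase alone at 50 pM in a cell-free format rather than USP2a or CHOP2; nearly all actives have a fitted effect of over 55% in size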
Procedure, shortened: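 Cell-free counterscreen with pre-activated enterokinase alone (50 pM final) in 20mM Tris-HCl pH 8.0, 2mM CaCl2, 2mM beta-mercaptoethanol, 0.05% CHAPS; compound preincubation 30 min RT, reporter substrate 25nM final, fluorescence read after 10 min (Ex 485/Em 531).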
Potency is the fitted concentration of half-maximal effect.

Compound	Potency
O=C(OCC1OC(n2ncc(=O)[nH]c2=O)C(OC(=O)c2ccccc2)C1OC(=O)c1ccccc1)c1ccccc1 (stereo not given)	7.94 µM (active)
Cc1cc(C(=O)Nc2ccccc2N2CCOCC2)c2ccccc2n1	inactive
C=CC[C@H](CC(=O)OC(C)(C)C)C(=O)OC[C@@H]1CCCN1C(=O)[C@H](CC=C)CC(=O)N[C@H](CO)Cc1ccccc1	inactive
COc1ccc(-c2[nH]ncc2/C=C(/C#N)C(=O)NC2CCCCC2)cc1	inactive
O=C(CSc1ccc(Br)c2cccc(Cl)c12)Nc1ccc(S(=O)(=O)Nc2nccs2)cc1	11.2 µM (active)
CCOC(=O)CN1C(=O)S/C(=C/c2ccc(O)c([N+](=O)[O-])c2)C1=O	inactive
CCOc1ccc2[nH]c(=O)c(CN(Cc3cccs3)Cc3nnnn3C(C)(C)CC)cc2c1	inactive
CCOc1ccccc1C(=O)NC1CC2CCCC(C1)N2C1CC1 (stereo not given)	inactive
CCCCCCCCCCOC(=O)Cn1c(COc2ccccc2)[n+](C)c2ccccc21	11.2 µM (active)
COc1ccc(CCNC(=O)Cc2cc(=O)[nH]c(=O)[nH]2)cc1OC	inactive
CC(C)CC(=O)NC(=S)Nc1nc(-c2ccc(Cl)cc2)cs1	inactive
O=C(/C=N/O)NCc1cccnc1	inactive
O=C(NC12CC3CC(CC(C3)C1)C2)C1=COCCO1	inactive
COc1cc(C(c2c(C)[nH][nH]c2=O)c2c(C)[nH][nH]c2=O)ccc1OCc1ccc([N+](=O)[O-])cc1	inactive
FC(F)Sc1ccc(NC(=S)NC2CCCCC2)cc1	inactive
CCN1C(=O)C(NC(C)=O)c2cc(OC)ccc21 (stereo not given)	inactive
Cn1c(=O)c(C(=O)Nc2ncccc2O)c(O)c2ccccc21	10 µM (active)
Cc1ccc(C(=O)COC(=O)CNC(=O)CN2C(=O)c3ccccc3C2=O)cc1	inactive
Cc1ccc(C(=O)c2coc3c2C(=O)C(=O)c2ccccc2-3)cc1	inactive
CC(C)(C)C1CCC2(CC1)Nc1cccc3cccc(c13)N2	inactive

Compound	Potency
CCn1c(COc2ccccc2)nnc1SCC(=O)CC(=O)Nc1ccccc1OC	inactive
CS(=O)(=O)c1ccc(C(=O)Nc2nc(-c3ccco3)c(-c3ccco3)s2)cc1	inactive
COCCn1c(CN(Cc2ccccc2)Cc2ccccc2)nc2c1c(=O)n(C)c(=O)n2C	inactive
CCC1SC2=NC(C)=C(C(=O)OCCOC)C(c3ccc(C(=O)OC)cc3)N2C1=O (stereo not given)	inactive
CCC(C)NC(=O)CSC1=Nc2ccccc2C2=NC(c3ccccc3)C(=O)N12 (stereo not given)	inactive
O=S(=O)(NC1CCSc2ccccc21)c1ccccc1 (stereo not given)	inactive
CCOc1ccccc1C(=O)Nc1nnc(C(C)C)s1	inactive
O=C(CCN1C(=O)/C(=C\c2ccco2)SC1=S)Nc1ccc(C(=O)O)c(O)c1	10 µM (active)
Nc1ccccc1S(=O)(=O)NC1=NCCCCC1	inactive
COc1ccc(-n2c(=S)[nH]c3cc(C(=O)Nc4cc(OC)c(OC)c(OC)c4)ccc3c2=O)c(OC)c1	inactive
CCCCCCCCCCC[N+](C)(C)CC/C=C1/c2ccccc2Sc2ccc(Cl)cc21	11.2 µM (active)
CC(=O)c1ccc(Nc2ncnc3c2oc2ccccc23)cc1	inactive
COc1ccc(OC)c(NC(=O)CSc2nc(O)cc(=O)n2CC(C)C)c1	inactive
O=C(Nc1ccc2nc(-c3ccco3)c(-c3ccco3)nc2c1)N1CCN(c2ccccn2)CC1	2.82 µM (active)
COc1ccc(-c2nc(Cn3c(SCc4ccc(F)cc4)nc4ccncc43)c(C)o2)cc1OC	inactive
Cc1c(NC(=O)C2CCCN(S(=O)(=O)c3cnc[nH]3)C2)c(=O)n(-c2ccccc2)n1C (stereo not given)	inactive
CC(NC(=O)COc1ccccc1-c1ccccc1)c1ccccc1 (stereo not given)	inactive
Cc1ccc2[nH]c(C)c(CCNC(=O)c3cc4cc([N+](=O)[O-])ccc4oc3=O)c2c1	inactive
CC(C(=O)Nc1ccc(C(=O)O)c(O)c1)N1C(=O)/C(=C\c2ccco2)SC1=S (stereo not given)	7.94 µM (active)
NS(=O)(=O)c1ccc(N=Nc2c(O)c(C(=O)O)cc3ccccc23)cc1	11.2 µM (active)
